Reference: ChEMBL document CHEMBL3433997, “St. Jude Leishmania screening dataset” (2016)

Tests used:
Assay type in all cases: functional
[1] = biological target: Solute carrier family 2, facilitated glucose transporter member 1 (Homo sapiens) (UniProt P11166); assay: ST_JUDE_LEISH: Cytotoxicity at 2uM final concentration against transgenic Leishmania Mexicana promastigotes LmGLUT1 that are glucose transport deficient and complemented with the human glucose transporter GLUT1. Activity is measured by DNA content using SYBR green in vitro
Solute carrier family 2, facilitated glucose transporter member 1 (Homo sapiens), sequence (P11166 whole entry): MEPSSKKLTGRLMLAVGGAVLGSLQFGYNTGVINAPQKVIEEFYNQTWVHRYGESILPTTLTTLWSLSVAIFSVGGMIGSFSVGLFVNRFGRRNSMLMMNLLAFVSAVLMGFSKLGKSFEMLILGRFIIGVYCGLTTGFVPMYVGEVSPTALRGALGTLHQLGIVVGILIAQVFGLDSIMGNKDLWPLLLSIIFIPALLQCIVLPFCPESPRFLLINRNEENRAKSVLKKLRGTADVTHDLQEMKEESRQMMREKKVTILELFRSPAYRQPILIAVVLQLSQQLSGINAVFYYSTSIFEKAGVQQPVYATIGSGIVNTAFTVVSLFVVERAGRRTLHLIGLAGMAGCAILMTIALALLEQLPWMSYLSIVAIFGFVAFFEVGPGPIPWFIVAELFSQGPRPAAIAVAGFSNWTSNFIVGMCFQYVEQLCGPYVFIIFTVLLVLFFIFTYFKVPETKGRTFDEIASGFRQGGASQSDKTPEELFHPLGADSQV

[2] = biological target: Hexose transporter 1 (Plasmodium falciparum) (UniProt O97467); assay: ST_JUDE_LEISH: Cytotoxicity at 2uM final concentration against transgenic Leishmania Mexicana promastigotes LmPfHT that are glucose transport deficient and complemented with the Plasmodium falciparum hexose transporter. Activity is measured by DNA content using SYBR green in vitro
[3] = biological target: Glucose transporter (Leishmania mexicana) (UniProt O61059); assay: ST_JUDE_LEISH: Cytotoxicity at 2uM final concentration against transgenic Leishmania Mexicana promastigotes LmGT2 that are glucose transport deficient and complemented with the L. Mexicana glucose transporter 2. Activity is measured by DNA content using SYBR green in vitro

| Structure (SMILES) | inhibition [1] [%] | inhibition [2] [%] | inhibition [3] [%] |
| --- | --- | --- | --- |
| Cc1ccc(NC(=O)c2cc(S(=O)(=O)NC(C)(C)C)ccc2C)nc1 | 0.04 | 0.34 | 2.32 |
| CCC[C@@H]([C@@H](Cc1ccc(C)s1)C(=O)N[C@@H](CNC(C)=O)C(=O)Nc1nccs1)N(O)C=O | 12 | 9.56 | 8.72 |
| O=C(Nc1cccc(CN2CCN(Cc3ccc(O)cc3)CC2)c1)c1cc2ccccc2s1 | 8.18 | 7.34 | 8.57 |
| CC(CC1CCCCC1)NCc1ccccc1OCCC(=O)N1CCCC1C(N)=O (stereo not drawn) | 3.79 | 3.8 | 0.2 |
| CCn1ccc2c(N3CCCCS3(=O)=O)cc(C(=O)N[C@@H](Cc3ccccc3)[C@H](O)CNC3CCCCC3)cc21 | 5.11 | 5.66 | 3.42 |
| O=[N+]([O-])c1ccc2nccnc2c1 | 6.19 | 5.71 | 6.9 |
| O=C(Nc1ccc(OC2CCN(Cc3ccsc3)CC2)c(Cl)c1)c1ccco1 | 2.93 | 5.95 | 4.7 |
| Oc1ccc(C2CNCCc3c2cc(O)c(OCc2ccccc2)c3Cl)cc1 (stereo not drawn) | -0.07 | -1.5 | 2.54 |
| O=C(Nc1cccc(-c2ccc(-c3nc4ccccc4[nH]3)cc2)c1)Nc1ccc2c(c1)OCO2 | 1.14 | 1.8 | 0.06 |
| COC(=O)C1(NC(=O)c2ccc(-n3nc(C)c(-c4ccccc4)c3N)cc2)CCCC1 | 2.04 | 2.33 | 2.55 |
| Cc1ccc(Cc2cnc(CN3CCCCC3)c(O)c2)cc1 | -1.22 | -2.99 | 0.07 |
| COc1ccc(NC(=O)CCNc2ccnc(NCCc3ccc(F)cc3)n2)cc1 | 2.48 | 2.27 | 1.75 |
| O=C(Nc1cccc(-c2nn3ccccc3c2-c2ccnc(Nc3ccccc3)n2)c1)c1c(F)cccc1F | 0.96 | 5.19 | 1.51 |
| COc1ccc2nccc([C@@H](O)CN3CCC(NCc4cc5ccccc5s4)CC3)c2c1 | 5.41 | 10.3 | 0.03 |
| Cc1[nH]c(C)c(-c2ccc(OCc3cc(C(F)(F)F)cc(C(F)(F)F)c3)nc2)c(=O)c1Cl | 6.26 | 9.78 | 4.84 |
| CC(C)CCn1c(Sc2ccc([N+](=O)[O-])cc2C(F)(F)F)nnc1-c1ccccc1Cl | 1.8 | 1.95 | 2.26 |
| FC(F)(F)c1ccc2[nH]c(-c3ccc(-c4cccc(CNCCN5CCNCC5)c4)cc3)nc2c1 | 0.53 | -0.94 | -1.87 |
| CS(=O)(=O)N(c1ccccc1)c1cc(C(=O)N[C@@H](Cc2ccccc2)[C@H](O)CNC2CC2)cc(N2CCCC2=O)c1 | 4.45 | 5.62 | 4.38 |
| Cc1[nH]c(C)c(-c2ccc(CCc3ccc(F)cc3F)cc2)c(=O)c1Br | -0.51 | -1.51 | -2.17 |
| O=C1C[C@@H]([S+]([O-])Cc2nccs2)N1CCOCCCCCCc1ccc(Cl)cc1 (stereo partly drawn) | 9.09 | 8.24 | 9.2 |
| COc1ccc2nccc([C@@H](O)CN3CCC(NC(=O)C(c4cc5ccccc5s4)N4CCN(c5ccccc5OC)CC4)CC3)c2c1 (stereo partly drawn) | 1.84 | 1.89 | 0.56 |
| CCCc1c(C(=O)OCC)c2cc(O)ccc2n1-c1ccc(OC)cc1 | 5.29 | 6.77 | 4.32 |
| FC(F)(F)c1ccc2[nH]c(-c3ccc(-c4ccc(CN5CCN(c6cnccn6)CC5)cc4)cc3)nc2c1 | 12.9 | 10.6 | 7.09 |
| Cc1cc(N[C@@H](CC(C)C)C(=O)NCCCOC(C)C)nc(NCCc2ccc(F)cc2)n1 | 2.71 | 1.92 | 0.62 |

| Structure (SMILES) | inhibition [1] [%] | inhibition [2] [%] | inhibition [3] [%] |
| --- | --- | --- | --- |
| COc1ccccc1-n1ccnc1SCC(=O)Nc1cc(C(F)(F)F)ccc1Cl | -3.59 | -0.64 | -1.83 |
| CCCCOc1ccc(-c2nc3ccccc3[nH]2)cc1 | 9.74 | 8.64 | 2.74 |
| CCOc1ccc(-c2nc(NC(=O)COc3ccc(OC)cc3)sc2C)cc1 | 9.63 | 10 | 10.1 |
| Cc1nc2nc(N)nc(N)c2c(C)c1Cc1ccccc1Br | 7.5 | 14.9 | 6.78 |
| COc1cc2nc(NCCc3ccccc3)nc(NCc3cnn(C)c3C)c2cc1OC | 9.47 | 8.36 | 7.1 |
| Nc1nc(N)c2c(n1)CCc1cc(Br)ccc1-2 | 1.65 | 4.52 | 2.4 |
| CNC(=O)c1ccccc1Nc1nc(Nc2cccnc2)ncc1C | -2.88 | -0.32 | -0.69 |
| C=CCc1cccc(OC)c1OCCCON1C(=N)N=C(N)NC1(C)C | -0.04 | 0.37 | 0.43 |
| COc1cc2nccc(Nc3ccc(Oc4ccccc4)cc3)c2cc1OC | 3.01 | 9.3 | 4.02 |
| CCC1CCCCN1S(=O)(=O)c1ccc(OC)c(N2CCN(C(=O)C(Cl)(Cl)Cl)CC2)c1 (stereo not drawn) | 4.89 | 6.41 | 6.44 |
| CC1CCC(NCc2c(O)ccc3ccccc23)CC1 (stereo not drawn) | 2.01 | 1.89 | 2.46 |
| CCCCCCP(=O)(COc1ccc(CCN(CC(O)COc2cccc3[nH]c(C(N)=O)cc23)CC(O)COc2cccc3[nH]c(C(N)=O)cc23)cc1)OCCCC (stereo not drawn) | 8.37 | 8.1 | 6.45 |
| O=C(Nc1ccc(-c2ccccc2)c(OCCN2CCNCC2)c1)c1ccc(-c2ccc(Cl)cc2)cc1 | 3.89 | 5.96 | 3.11 |
| O=C(Nc1ccc([N+](=O)[O-])cc1)Nc1cc(C(F)(F)F)ccc1F | 0.91 | 1.47 | 3.15 |
| CN1CCN(c2ccnc3ccc(NC(=O)Nc4ccc5c(c4)CCC5=O)cc23)CC1 | 3.7 | 2.43 | 5.45 |
| O=C(Cc1c[nH]cn1)Nc1ccc(-c2ccc(-c3nc4cc(C(F)(F)F)ccc4[nH]3)s2)cc1 | -0.37 | -0.36 | -0.01 |
| COc1cccc(C(=O)C2CC2CN(C)CCC(O)c2ccc(Cl)c(Cl)c2)c1 (stereo not drawn) | 3.35 | 3.48 | 4.04 |
| CN(C)CCNCc1ccc(-c2ccc3c(Nc4ccc(Oc5ccccc5)cc4)ccnc3c2)o1 | -1.6 | -1.01 | -0.02 |
| COc1cc(-c2[nH]c(-c3ccc(OCCN(C)C)cc3)cc2-c2ccncc2)ccc1Cl | 1.46 | 1.55 | 1.76 |
| CC(C)N1CCC(NC(=O)N2CCCN(c3ncnc4cc(-c5ccc(Cl)cc5)sc34)CC2)CC1 | -0.49 | 0.6 | -3.09 |
| OC(CNCc1ccccc1)c1cc(OCc2ccccc2)cc(OCc2ccccc2)c1 (stereo not drawn) | -0.14 | -1.19 | -0.63 |
| O=C(/C=C/c1ccc(Cl)c(Cl)c1)NCCCCCN1CCC(NC(=O)Nc2cc(F)cc(F)c2)CC1 | -0.2 | 1.46 | 4.15 |
| COc1cccc2[nH]c(NCCCNCc3cc(Br)cc(Br)c3)nc12 | 3.51 | 1.26 | 2.63 |
| Cn1cc(C2CCN(CCCCNC(=O)c3ccc(C(=O)Nc4ccc(C#N)cc4)cc3)CC2)c2ccccc21 | 9 | 7.5 | 7 |

| Structure (SMILES) | inhibition [1] [%] | inhibition [2] [%] | inhibition [3] [%] |
| --- | --- | --- | --- |
| CN1CCN(CC2(Nc3nccc(NCCc4cn(C)c5ccccc45)n3)CCCCC2)CC1 | 0.99 | 1.78 | -1.09 |
| CC(Cc1ccc(Cl)cc1)Nc1nc(NC2CCCC2)nc(N2CCC(C#N)(c3ccccc3)CC2)n1 (stereo not drawn) | 8.45 | 5.49 | -0.98 |
| Cn1cncc1C(=O)Nc1ccc(-c2cccc(-c3nc4cc(F)ccc4[nH]3)c2)cc1 | 3.54 | 3.21 | 4.7 |
| COc1c(C2CCN(CCN3CCC(CNC(=O)c4ccc(-c5ccc(C#N)cc5)cc4)CC3)CC2)ccc2c1CCCC2 | 3.97 | 8.83 | 8.54 |
| Cc1sc(CNCCCNc2cc(=O)c3ccccc3[nH]2)cc1Br | 0.99 | 0.97 | 0.93 |
| Cc1ccccc1/N=C1\NC(=S)N(c2cccc(C(F)(F)F)c2)C12CCC(C(C)(C)C)CC2 (stereo not drawn) | 2.78 | 2.68 | 2.58 |
| COc1ccc(O)c(C(=O)c2cc(C#N)c(=O)n(-c3ccc(Oc4ccccc4)cc3)c2)c1 | 10.2 | 8.65 | 9.41 |
| CCCCN(Cc1cc(Cl)c(OCC)c(OC)c1)c1ccc(C(O)(C(F)(F)F)C(F)(F)F)cc1 | -0.54 | -0.97 | -2.65 |
| O=C(Cn1c(CCc2cccc(F)c2F)nc(=O)c2cccnc21)N(Cc1ccc(-c2ccc(C(F)(F)F)cc2)cc1)C1CCN(C2CCOCC2)CC1 | 2.69 | 1.35 | 1.43 |
| Cc1ccccc1Nc1nc(Nc2ccccc2)c2ccccc2n1 | 38.8 | 44 | 13 |
| CN(C(=O)Cc1ccc(Cl)c(Cl)c1)C1CCN(CCCCCNC(=O)/C=C/c2ccc(Cl)c(Cl)c2)CC1 | 4.46 | 3.72 | 3.27 |
| O=C([C@H]1CCCCN1c1ccc([N+](=O)[O-])c2ccccc12)N1CCN(c2ncccn2)CC1 | 2.02 | 3.05 | 2.64 |
| O=C(Nc1ccc(Cl)c(Cl)c1)N1CCc2cc3nccc(N4CCN5CCC[C@H]5C4)c3cc21 | 3.24 | 4.53 | 4.1 |
| COc1ccccc1CNC(=O)C(=O)Nc1c(-c2ccccc2)[nH]c2ccccc12 | -3.25 | -4.12 | -1.57 |
| CN(CC1CCC(NC(=O)/C=C/c2ccc(Cl)c(Cl)c2)CC1)C1CCC(c2c[nH]c3ccccc23)CC1 (stereo not drawn) | -0.25 | 0.8 | 2.15 |
| C=CCOC(=O)N1CCC(CNCc2cccc(-c3ccc(-c4nc5ccccc5[nH]4)s3)c2)C1 (stereo not drawn) | 1.51 | 1.79 | 1.26 |
| CCOC(=O)c1nc(-c2ccc(Cl)cc2)[nH]c1NC(=S)NCCCN1CCOCC1 | -0.48 | 1.52 | -2.41 |
| COc1ccccc1C(=O)C1CCCN(C(=O)c2ccccc2C(F)(F)F)C1 (stereo not drawn) | -0.79 | -0.77 | 9.65 |
| O=C(Nc1ccc(F)cc1)NC1CCN(c2ccnc3cc(Cl)ccc23)CC1 | 3.63 | 3.1 | 1.68 |
| CN(C)c1cccc(-c2cnc3ccc(NCc4cccc(Cl)c4)nn23)c1 | 1.27 | 2.01 | 1.77 |
| S=C(NCCN1CCOCC1)Nc1ccccc1 | -1.94 | 0.47 | 0.17 |
| CN(c1ccccc1)c1ccnc(NC(=N)Nc2ccc(Cl)cc2)n1 | 5.16 | 5.4 | 5.1 |
| COc1ccc(CCN(C)CCOc2ccc(NC(=O)c3cc(SC)cc4c(=O)c5ccccc5[nH]c34)cc2)cc1OC | 4.06 | 3.15 | 2.82 |
